Test results taken from PubChem BioAssay (NCI).
Values joined by “and” are separate entries in the source; they are usually repeats but may differ in a detail not shown here. Equal values may be shown once. This is part of a sample that, as a whole, favours compounds with a hit. Of some 83,000 tested, about 20% had one in any assay.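 Note: values are percent growth. 100 is the growth of untreated cells, values between 100 and 0 indicate rising inhibition; between -100 and 0 indicates cell death.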 Unmarked numbers belong to inactive results. Active and inactive are the calls of the source. How the source made its calls: active means growth percent below 10; inactive means the rest.

System: MDA-MB-468 breast
Assay: NCI-60 one-dose screen, 48 h (100 = growth as untreated, 0 = no growth, -100 = all killed)
Conditions: 10 µM unless noted

| Compound | growth |
| --- | --- |
| COc1ccccc1-c1c(-c2ccc(Cl)cc2)c2cc3c(cc2[nH]c1=O)OCCO3 | 62.7% |
| Cc1ccc(/C=N/NC(=O)CSc2nc3ccccc3c(=O)n2Cc2ccc(S(N)(=O)=O)cc2)cc1 | 81.2% |
| N#CC1=C(N)Oc2c(sc3c(Br)cccc23)C1c1ccc(Br)cc1 (centres undefined) | 12.1% |
| COc1cc(NCCCN)c2ncccc2c1 | 76% |
| N#CC1=C(N)Oc2cc(N)ccc2C1c1ccc(F)cc1 (centres undefined) | 45.1% |
| O=C1/C(=C/c2cccc([N+](=O)[O-])c2)COc2ccc(O)c(O)c21 | -47.8% (active) |
| CCOC(=O)NC(Cc1ccccc1)c1ccccc1 (centres undefined) | 106% |
| O=C(Nc1ccc(Oc2cccc(Cl)c2)c(Cl)c1)c1cccnn1 | 63.3% |
| O=C(/C=C/C12c3ccccc3C(c3ccccc31)C1C(=O)N(c3ccccc3)C(=O)C12)c1ccccc1 (centres undefined) | 1.31% (active) |
| Cc1nn(-c2ccc(Cl)cc2)c2nc3c(nc12)c(=O)oc1ccccc13 | 125% |
| C[C@H]1[C@H](C)CC[C@]2(C(=O)OCCCC[P+](c3ccccc3)(c3ccccc3)c3ccccc3)CC[C@]3(C)C(=CC[C@@H]4[C@@]5(C)CC[C@H](OC(=O)C(Cl)Cl)C(C)(C)[C@@H]5CC[C@]43C)[C@H]12 | -70.3% (active) |
| C=C1C(=O)O[C@H]2[C@H]1CC/C(COC(=O)/C=C\C(=O)NCc1ccc(Cn3c(=O)sn(-c4ccc(Cl)cc4)c3=O)cc1)=C\CC[C@@]1(C)O[C@@H]21 | -83.5% (active) |
| COc1cccc(/C=C2\COc3ccc(O)cc3C2=O)c1OC | 43.9% |
| NC(=O)Nc1ccc(-n2cnc3cc(-c4ccc(O)cc4)ccc32)cc1 | 129% |
| CN(C)c1ccc(/C=C(\C#N)c2ccccc2)cc1 | 4.19% (active) and -2.35% (active) and 4.76% (active) |
| Cc1ccc(S(=O)(=O)Nc2ccc(-c3cc(-c4cccc(F)c4)c(C#N)c(N)n3)cc2)cc1 | -14.9% (active) |
| COc1ccc2[nH]cc(/C=N/Nc3nc4ccccc4s3)c2c1 | 40.6% |
| C=C(Cl)COC(=O)C(C)(C)O | 118% |
| COc1ccc(C(=O)/C=C/c2cc(-c3ccc4c(c3)OCO4)n[nH]2)cc1OC | 28.2% |
| COc1cc(-c2cc(/C=C/C(=O)c3ccc(N)cc3)[nH]n2)cc(OC)c1OC | -47.7% (active) |
| CC1(C)CC[C@]2(CO)CC[C@]3(C)[C@H](CC[C@@H]4[C@@]5(C)CCCNC(C)(C)[C@@H]5CC[C@]43C)[C@H]2[C@H]1O | 71.3% |
| O=C(Nc1cnc(C(F)(F)F)cn1)c1cc(Cl)ccc1O | -0.82% (active) |
| CCOC(=O)c1nc(Nc2cc(C)[nH]n2)c2ccccc2n1 | 54.9% |
| N#Cc1c(-c2cccs2)cc(-c2cnccn2)nc1SCC(=O)Nc1ccc(Br)cc1 | 81.1% |
